PubChem BioAssay (NCATS)
Results filed as inconclusive are left out. Activity calls are given as the source filed them. Unless noted, the call rests on the fitted dose curve; in most records, active means well fitted curve in either direction with a large enough effect (not every such curve was filed as active); inconclusive means small, poorly fitted or top-dose-only effect, or another doubt; inactive means flat fitted curve, though single readings scatter.

Assays:
[1] = target: Lysosomal acid glucosylceramidase (Homo sapiens) (UniProt P04062); experiment: Glucocerebrosidase-p2 (AID 348; in the data active means potency below about 10 µM; further: potency means the concentration at half of the fitted maximal effect); details: purified GBA, blue fluorogenic substrate, 40 min
Lysosomal acid glucosylceramidase (Homo sapiens), sequence (P04062 whole entry, looked up): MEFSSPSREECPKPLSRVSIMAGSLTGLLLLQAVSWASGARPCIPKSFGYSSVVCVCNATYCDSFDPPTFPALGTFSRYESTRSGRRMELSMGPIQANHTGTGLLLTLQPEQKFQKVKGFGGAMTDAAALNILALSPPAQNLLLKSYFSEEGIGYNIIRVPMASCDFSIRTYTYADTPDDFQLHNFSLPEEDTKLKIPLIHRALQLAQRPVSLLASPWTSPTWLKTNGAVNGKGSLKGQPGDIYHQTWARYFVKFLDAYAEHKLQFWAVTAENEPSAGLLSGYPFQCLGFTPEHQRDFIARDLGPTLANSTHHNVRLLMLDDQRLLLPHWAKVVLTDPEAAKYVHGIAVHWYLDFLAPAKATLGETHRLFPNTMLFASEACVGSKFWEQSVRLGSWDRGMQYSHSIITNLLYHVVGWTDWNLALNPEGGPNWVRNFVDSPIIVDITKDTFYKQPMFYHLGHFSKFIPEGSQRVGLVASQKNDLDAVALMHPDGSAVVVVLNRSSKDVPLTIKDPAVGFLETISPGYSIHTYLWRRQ
Procedure, shortened: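 Normal human glucocerebrosidase (0.2 nM) with blue fluorogenic substrate (80 uM final) in citrate/phosphate pH 5.9 with 10mM sodium taurocholate, 0.01% tween-20; 40 min RT, NaOH/glycine stop; fluorescence Ex 365/Em 440; AC50 from a titration from 0.6 nM upwards.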

[2] = AP1 Signaling Pathway (AID 357); details: ME-180 AP-1-bla reporter, EGF-induced, beta-lactamase ratio, 5 h; at 7.69 µM (top of the series) unless noted;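 further: ME-180 reporter cells stimulated with EGF at its EC50 level; on the % scale 0 is the no-effect control and ±100 the full control effect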
Procedure, shortened: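 First, ME-180 AP-1-bla cells were cultured overnight at 37 °C in low-serum Opti-MEM. Next, titrated compounds with EC50 EGF were incubated 5 hours. Finally, CCF4 was added for 2.5 hours and the 460/530 nm ratio recorded.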

[3] = NFAT Signaling Pathway (AID 444); details: Jurkat NFAT-bla M1, carbachol, beta-lactamase ratio, 5 h; at 7.69 µM (top of the series) unless noted;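 further: carbachol stimulus at about its EC50 of 1 µM final; on the % scale 0 is the no-effect control and ±100 the full control effect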
Procedure, shortened: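 Jurkat cells carrying an NFAT-driven β-lactamase reporter and co-transfected muscarinic M1 receptor were treated with compound plus carbachol (1 uM final, an EC50 level) for 5 h at 37 °C. CCF4 loading followed for 1 h at RT; 460/530 nm ratio gave %activity.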

[4] = Stat Signaling Pathway (AID 446); details: ME-180 (cervical carcinoma) SIE beta-lactamase reporter, IL-6 stimulated, 5 h; at 7.69 µM (top of the series) unless noted;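 further: ME-180 cervical cancer cells given 40 pM IL-6 alongside compound; SIE-controlled beta-lactamase reporter measured as 460/530 nm FRET emission ratio; on the % scale 0 is the no-effect control and ±100 the full control effect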
Procedure, shortened: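 Compound effects on IL-6-induced STAT reporter activity were measured in ME-180 cells. After overnight culture, cells were co-treated with 40 pM IL-6 for 5 hrs before beta-lactamase substrate loading at room temperature.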

[5] = target: Glucocorticoid receptor (Homo sapiens) (UniProt P04150); experiment: GR-GFP Redistribution (AID 450;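 active means compounds whose dose series gives a full or clear partial fitted curve of increased nuclear translocation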; further: potency means the concentration at half of the fitted maximal effect); details: U2OS GR-GFP nuclear translocation, laser cytometry, 2 h
Glucocorticoid receptor (Homo sapiens), sequence (P04150 whole entry, looked up, the tested form may be a part): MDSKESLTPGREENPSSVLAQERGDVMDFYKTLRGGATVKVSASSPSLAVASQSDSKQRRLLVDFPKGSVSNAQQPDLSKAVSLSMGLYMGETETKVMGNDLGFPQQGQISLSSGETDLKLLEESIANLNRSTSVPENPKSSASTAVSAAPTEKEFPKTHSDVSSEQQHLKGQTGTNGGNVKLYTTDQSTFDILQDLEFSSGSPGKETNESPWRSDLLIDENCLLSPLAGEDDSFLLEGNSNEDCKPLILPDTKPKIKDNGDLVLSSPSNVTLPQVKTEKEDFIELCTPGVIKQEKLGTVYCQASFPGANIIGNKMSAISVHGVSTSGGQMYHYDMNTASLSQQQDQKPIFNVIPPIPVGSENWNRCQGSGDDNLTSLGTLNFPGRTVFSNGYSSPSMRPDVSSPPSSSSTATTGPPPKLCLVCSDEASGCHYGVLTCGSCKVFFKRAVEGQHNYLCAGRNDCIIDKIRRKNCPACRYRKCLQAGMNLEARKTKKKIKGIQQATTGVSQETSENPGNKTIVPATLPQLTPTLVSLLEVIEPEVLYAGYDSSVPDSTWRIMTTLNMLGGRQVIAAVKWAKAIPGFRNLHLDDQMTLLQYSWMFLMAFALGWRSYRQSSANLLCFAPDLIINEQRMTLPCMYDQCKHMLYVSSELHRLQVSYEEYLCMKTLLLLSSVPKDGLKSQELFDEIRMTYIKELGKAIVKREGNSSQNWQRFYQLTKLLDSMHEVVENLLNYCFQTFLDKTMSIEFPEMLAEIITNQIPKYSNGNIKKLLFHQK

[6] = target: Glucocorticoid receptor (Homo sapiens) (UniProt P04150); experiment: GR-EFC Redistribution (AID 451; calls by dose curve; further: potency means the concentration at half of the fitted maximal effect); details: CHO-K1 GR-EFC translocation, beta-gal luminescence, 2 h
Procedure, shortened: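 CHO-K1 cells stably expressing nuclear-localized β-gal enzyme acceptor and GR fused C-terminally to the enzyme donor fragment; ligand-driven nuclear translocation restores β-gal by complementation. Compounds titrated up to 46 uM final, 2 h at 37 °C; luminescence read.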

[7] = target: Mitogen-activated protein kinase 10 (Mus musculus) (UniProt Q61831); experiment: JNK3 AlphaScreen Assay (AID 530); details: JNK3 lysate, c-Jun phosphorylation; series mostly up to 11.4 µM;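 further: kinase came from lysate of stimulated human HepG2 cells; signal reports phosphorylation of biotinylated GST-cJun 1-79 at Ser73 with 10 µM ATP; on the % scale 0 is the no-effect control and ±100 the full control effect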
Procedure, shortened: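 Phosphorylation of biotinylated GST-cJun(1-79) at Ser73 is measured by AlphaScreen proximity luminescence. Enzyme is JNK3 in HepG2 lysates activated with interleukin-1beta and tumor necrosis factor alpha; ATP is 10 uM final.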

[8] = target: 3',5'-cyclic-AMP phosphodiesterase 4B (Homo sapiens) (UniProt Q07343); experiment: qHTS Assay for Inhibitors of PDE-IV (AID 607; active means well fitted activation curve with a large enough effect in the main read-out, with a control signal flat, not every such curve was filed as active; further: % of control where 0% means no effect); details: HEK293 ACTOne CNG channel cells, membrane potential fluorescence; series mostly up to 22.9 µM
3',5'-cyclic-AMP phosphodiesterase 4B (Homo sapiens), sequence (Q07343 whole entry, looked up): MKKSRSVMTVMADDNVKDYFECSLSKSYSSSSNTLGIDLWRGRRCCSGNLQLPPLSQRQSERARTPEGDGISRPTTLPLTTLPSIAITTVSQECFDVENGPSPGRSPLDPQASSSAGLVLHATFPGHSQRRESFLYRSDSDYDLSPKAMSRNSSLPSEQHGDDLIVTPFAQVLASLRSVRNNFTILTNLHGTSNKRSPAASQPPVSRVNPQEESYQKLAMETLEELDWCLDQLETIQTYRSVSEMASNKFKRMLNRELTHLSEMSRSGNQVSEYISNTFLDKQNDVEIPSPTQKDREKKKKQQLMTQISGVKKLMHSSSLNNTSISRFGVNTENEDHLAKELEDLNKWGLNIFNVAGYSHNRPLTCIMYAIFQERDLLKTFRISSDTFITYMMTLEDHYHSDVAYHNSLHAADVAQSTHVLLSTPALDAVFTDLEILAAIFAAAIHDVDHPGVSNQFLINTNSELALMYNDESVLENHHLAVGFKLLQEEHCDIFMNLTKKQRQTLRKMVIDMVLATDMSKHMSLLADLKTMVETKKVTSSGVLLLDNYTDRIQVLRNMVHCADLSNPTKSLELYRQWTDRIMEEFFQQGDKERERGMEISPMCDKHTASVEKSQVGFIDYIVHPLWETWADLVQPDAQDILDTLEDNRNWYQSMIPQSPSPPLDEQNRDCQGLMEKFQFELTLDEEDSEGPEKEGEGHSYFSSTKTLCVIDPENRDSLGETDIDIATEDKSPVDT
Procedure, shortened: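 ACTOne HEK293 cells carry a modified cAMP-gated CNG channel and express endogenous PDE4; plated 1000 cells/well, compounds up to 22.9 uM final. Membrane-potential dye fluorescence (ex 535/em 590) was read; parental cells received 10 uM forskolin + 100 uM RO 20-1724.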

Cc1cc(O)c(C(C)C)cc1CN1CCCCC1
inactive: Potency [1] > 11.4 µM | activity change, negative = inhibition [2] 10.4% | activity change, negative = inhibition [3] -29.6% | activity, negative = inhibition [4] 5.31% | Potency [5] > 46 µM | Potency [6] > 9.22 µM | Potency [7] | Potency [8]

CC(C)C1=C[C@@]23CC[C@@H]4[C@](C)(CCC[C@@]4(C)C(=O)O)[C@@H]2C[C@@H]1[C@@H](C(=O)O)[C@@H]3C(=O)O
inactive: Potency [1] > 11.4 µM | activity change, negative = inhibition [2] 1.99% | activity change, negative = inhibition [3] 4.67% | activity, negative = inhibition [4] 5.23% | Potency [5] > 46 µM | Potency [6] > 9.22 µM | Potency [7] | Potency [8]

CN(C)CCCSc1nc2ccccc2[nH]1
inactive: Potency [1] > 11.4 µM | activity change, negative = inhibition [2] -0.00775% | activity change, negative = inhibition [3] -10.2% | activity, negative = inhibition [4] 3.11% | Potency [5] > 46 µM | Potency [6] > 9.22 µM | Potency [7] | Potency [8]

O=S1(=O)CCN(Cc2ccccn2)CC1
inactive: Potency [1] > 11.4 µM | activity change, negative = inhibition [2] 0.374% | activity change, negative = inhibition [3] 13% | activity, negative = inhibition [4] -10.3% | Potency [5] > 46 µM | Potency [6] > 9.22 µM | Potency [7] | Potency [8]

O=C(O)C(=O)/C=C(\O)c1ccc(Br)cc1
inactive: Potency [1] > 11.4 µM | activity change, negative = inhibition [2] -0.263% | activity change, negative = inhibition [3] 12.1% | activity, negative = inhibition [4] 11.6% | Potency [5] > 46 µM | Potency [6] > 9.22 µM | Potency [7] | Potency [8]

CC(=O)[C@H]1CC[C@@H]2[C@]1(C)CC=C1[C@]23C=C[C@]2(C[C@H](O)CC[C@@]12C)[C@H](C(=O)O)[C@@H]3C(=O)O
inactive: Potency [1] > 11.4 µM | activity change, negative = inhibition [2] -6.74% | activity change, negative = inhibition [3] 13% | activity, negative = inhibition [4] 3.06% | Potency [5] > 46 µM | Potency [6] > 9.22 µM | Potency [7] | Potency [8]

Cc1nc([N+](=O)[O-])cn1-c1nc2ccccn2c1[N+](=O)[O-]
inactive: Potency [1] > 11.4 µM | activity change, negative = inhibition [2] 2.55% | activity change, negative = inhibition [3] -3.74% | activity, negative = inhibition [4] 4.02% | Potency [5] > 46 µM | Potency [6] > 9.22 µM | Potency [7] | Potency [8]

O=S(=O)(c1ccccc1)N1CCN(S(=O)(=O)c2ccccc2)c2ccccc21
inactive: Potency [1] > 11.4 µM | activity change, negative = inhibition [2] -16.4% | activity change, negative = inhibition [3] -13.6% | activity, negative = inhibition [4] -7.57% | Potency [5] > 46 µM | Potency [6] > 9.22 µM | Potency [7] | Potency [8]

CO[C@@H]1/C=C\O[C@]2(C)Oc3c(C)c(O)c4c(O)c(c(CN(C)C)c(O)c4c3C2=O)NC(=O)/C(C)=C\C=C[C@@H](C)[C@@H](O)[C@H](C)[C@@H](O)[C@H](C)[C@H](OC(C)=O)[C@@H]1C
inactive: Potency [1] > 11.4 µM | activity change, negative = inhibition [2] -3.25% | activity change, negative = inhibition [3] 17.6% | activity, negative = inhibition [4] -2.18% | Potency [5] > 46 µM | Potency [6] > 9.22 µM | Potency [7] | Potency [8]

CC(C)[C@@H](C(=O)O)N1C(=O)c2ccccc2C1=O
inactive: Potency [1] > 11.4 µM | activity change, negative = inhibition [2] -2.02% | activity change, negative = inhibition [3] -8.21% | activity, negative = inhibition [4] 2.83% | Potency [5] > 46 µM | Potency [6] > 9.22 µM | Potency [7] | Potency [8]

O=C(O)CCc1ccc(-c2ccccc2)[nH]1
inactive: Potency [1] > 11.4 µM | activity change, negative = inhibition [2] 2.27% | activity change, negative = inhibition [3] 13.2% | activity, negative = inhibition [4] 1.73% | Potency [5] > 46 µM | Potency [6] > 9.22 µM | Potency [7] | Potency [8]

CN(C)Cc1cc(C(C)(C)C)cc(CN(C)C)c1O
inactive: Potency [1] > 11.4 µM | activity change, negative = inhibition [2] 12.4% | activity change, negative = inhibition [3] 3.21% | activity, negative = inhibition [4] -1.5% | Potency [5] > 46 µM | Potency [6] > 9.22 µM | Potency [7] | Potency [8]

S=c1[nH]nc(SCc2ccccc2Cl)c2[nH]cnc12
inactive: Potency [1] > 11.4 µM | activity change, negative = inhibition [2] -6.3% | activity change, negative = inhibition [3] 0.186% | activity, negative = inhibition [4] -8.85% | Potency [5] > 46 µM | Potency [6] > 9.22 µM | Potency [7] | Potency [8]

NC(N)=NCCCC(=O)O
inactive: Potency [1] > 11.4 µM | activity change, negative = inhibition [2] -2.56% | activity change, negative = inhibition [3] 13.2% | activity, negative = inhibition [4] 4.79% | Potency [5] > 46 µM | Potency [6] > 9.22 µM | Potency [7] | Potency [8]

O=C(O)/C(Cc1ccnc2ccccc12)=N\O
inactive: Potency [1] > 11.4 µM | activity change, negative = inhibition [2] -9.39% | activity change, negative = inhibition [3] 0.364% | activity, negative = inhibition [4] 4.23% | Potency [5] > 46 µM | Potency [6] > 9.22 µM | Potency [7] | Potency [8]

O=c1[nH][nH]c(=S)c(=O)[nH]1
inactive: Potency [1] > 11.4 µM | activity change, negative = inhibition [2] -2.98% | activity change, negative = inhibition [3] 12.7% | activity, negative = inhibition [4] 3.19% | Potency [5] > 46 µM | Potency [6] > 9.22 µM | Potency [7] | Potency [8]
